According to PubChem BioAssay (NCI):
About 83,000 compounds went through this panel and 20% of them were active in at least one assay; those are over-represented in the sample as a whole.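 Cell lines were cultured in 96-well plates, exposed to a single compound concentration, and assessed for percent growth 48 hours later.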 A number with no mark means an inactive call. Calls of active or inactive are those of the source. How the source made its calls: active means growth percent below 10; inactive means the rest. Where a SMILES comes first, the peptide text is derived from it. Bridges are numbered along the chain shown (N, C = ends). [ ]: non-standard residue; d: D form. The star is where a group is joined. ξ: configuration not given here. ξNMePhe(4-NMe2) = CNC(Cc1ccc(N(C)C)cc1)C(=O)O; Picolinoyl(3-OH) = O=C(c1ncccc1O)*; ξPip(4-oxo) = O=C1CCNC(C(=O)O)C1; Phg = N[CH](C(=O)O)c1ccccc1; Abu = CC[CH](N)C(=O)O

The compounds below were run on NCI-H460 lung (assay: NCI-60 one-dose screen, 48 h (100 = growth as untreated, 0 = no growth, -100 = all killed)). Settings: 10 µM.

Row | Compound | growth
1 | Nc1nc2c(c(-c3nc(N)nc4c3CCc3ccccc3-4)n1)CCc1ccccc1-2 | 117%
2 | CCOC(=O)CCCS(C)(=O)=O | 110%
3 | COc1ccccc1NC(=O)C1=C(C)NC(C)=C(C(=O)Nc2ccccc2OC)C1c1cccc([N+](=O)[O-])c1 | 67.5%
4 | O=C(c1ccccc1)C1CCC1 | 107%
5 | CCOC(=O)C(=O)C=P(c1ccccc1)(c1ccccc1)c1ccccc1 | 103%
6 | O=[N+]([O-])c1cccc(C(F)(F)F)c1 | 98.1%
7 | CCCC(=O)Nc1ccc2c(c1)CN1C(=O)c3ccccc3C1=N2 | 103%
8 | CC(C)=NNc1ccc([N+](=O)[O-])cc1[N+](=O)[O-] | 88.1%
9 | CC(=O)OCC1=CC2OC(=O)C3=COC(OC4OC(CO)C(O)C(O)C4O)C1C32 (stereo unspecified) | 120%
10 | COc1nc(N)nc2c1ncn2C1OC(CO)CC1O (stereo unspecified) | 115%
11 | Nc1ccc(C(=O)c2ccc(N)c(Br)c2)cc1Br | -0.543% (active)
12 | CO[C@H]1C[C@@H]2CC[C@@H](C)[C@@](O)(O2)C(=O)C(=O)N2CCCC[C@H]2C(=O)O[C@H]([C@H](C)C[C@@H]2CC[C@@H](O)[C@H](OC)C2)CC(=O)[C@H](C)C=C(C)[C@@H](O)[C@@H](OC)C(=O)[C@H](C)C[C@H](C)/C=C/C=C/C=C1C | 45.1%
13 | CC(=O)OCCC(C)CCC=C(C)C (stereo unspecified) | 104%
14 | CCOC(=O)c1cc(/C=C/c2cccc(Cl)c2)on1 | 99.3%
15 | COC(=O)C(C)Oc1ccc(OC#N)cc1 (stereo unspecified) | 103%
16 | Cc1cc(N)ccc1-c1ccc(N)cc1C | 104%
17 | CCC1NC(=O)C(NC(=O)c2ncccc2O)C(C)OC(=O)C(c2ccccc2)NC(=O)C2CC(=O)CCN2C(=O)C(Cc2ccc(N(C)C)cc2)N(C)C(=O)C2CCCN2C1=O (stereo unspecified) (tested in a mixture with another compound) ({Picolinoyl(3-OH)}-T[Abu]P[ξNMePhe(4-NMe2)][ξPip(4-oxo)][Phg]; ester 1-C; configuration not given here) | 26.2%
18 | COc1ccc2c(NCCCCCCCCNc3c4ccccc4nc4cc(OC)ccc34)c3ccccc3nc2c1 | -100% (active)
19 | CC1(O)OC(COc2ccc(Cl)cc2)COC1O (stereo unspecified) | 106%

Row | Compound | growth
20 | CCN(CC)C(=O)/C=C(/C)c1ccccc1 | 104%
21 | N=c1c(C(=O)OCc2ccccc2)ncc(CCl)n1O | 99.4%
22 | COC(=O)c1[nH]c(=O)c(C#N)c(C(=O)OC)c1C(=O)c1ccccc1 | 102%
23 | CCCNC(=O)c1ccc(S(N)(=O)=O)cc1 | 108%
24 | O=C(c1ccc(O)cc1)c1ccc(O)cc1 | 108%
25 | NC(=O)N/N=C\c1ccco1 | 117%
26 | O=S(=O)(O)CC(O)CN1CCN(CCO)CC1 (stereo unspecified) | 114%
27 | Cc1ccc(C)n1-c1ccsc1C(=O)NNC(=O)C(Cl)Cl | 104%
28 | O=c1cc(-c2ccccc2)oc2c1ccc1ccccc12 | 97.1%
29 | Oc1ccc(N=Nc2ccc(Br)cc2)c(O)c1 | 8.13% (active)
30 | O=c1c2ccccc2c(Br)c(Br)c2ccccc12 | 116%
31 | C/C(=C\c1cc(Cl)ccc1OCC(=O)O)[N+](=O)[O-] | 123%
32 | COC(=O)/C=C\C(=O)OC | 111%
33 | O=C(O)c1cc([N+](=O)[O-])ccc1Cl | 114%
34 | N#Cc1c(N)sc(=S)c2c1CCCC2 | 115%
35 | CCOC(=O)c1[nH]c(C)c(C(=O)O)c1C | 110%
36 | C#C[C@H]1CCCCCC1O (stereo partly specified) | 106%
37 | Nc1nc(N)c2cc(S(=O)(=O)c3cccc(C(F)(F)F)c3)ccc2n1 | 16.8%
38 | CCN(CC)CCCC(C)Nc1ccnc(/C=C/c2ccc(Cl)cc2)c1 (stereo unspecified) | 9.3% (active)

What follows are compounds tested on HOP-92 NSCLC in the same assay as above. Settings: 10 µM.

Row | Compound | growth
39 | Nc1nc2c(c(-c3nc(N)nc4c3CCc3ccccc3-4)n1)CCc1ccccc1-2 | 95.1%
40 | CCOC(=O)CCCS(C)(=O)=O | 87%
41 | COc1ccccc1NC(=O)C1=C(C)NC(C)=C(C(=O)Nc2ccccc2OC)C1c1cccc([N+](=O)[O-])c1 | 56.8%
42 | O=C(c1ccccc1)C1CCC1 | 86.6%
43 | CCOC(=O)C(=O)C=P(c1ccccc1)(c1ccccc1)c1ccccc1 | 96.5%
44 | O=[N+]([O-])c1cccc(C(F)(F)F)c1 | 87.8%
45 | CCCC(=O)Nc1ccc2c(c1)CN1C(=O)c3ccccc3C1=N2 | 95.3%
46 | CC(C)=NNc1ccc([N+](=O)[O-])cc1[N+](=O)[O-] | 80.2%
47 | CC(=O)OCC1=CC2OC(=O)C3=COC(OC4OC(CO)C(O)C(O)C4O)C1C32 (stereo unspecified) | 89.3%
48 | COc1nc(N)nc2c1ncn2C1OC(CO)CC1O (stereo unspecified) | 95.3%
49 | Nc1ccc(C(=O)c2ccc(N)c(Br)c2)cc1Br | 34.7%
50 | CO[C@H]1C[C@@H]2CC[C@@H](C)[C@@](O)(O2)C(=O)C(=O)N2CCCC[C@H]2C(=O)O[C@H]([C@H](C)C[C@@H]2CC[C@@H](O)[C@H](OC)C2)CC(=O)[C@H](C)C=C(C)[C@@H](O)[C@@H](OC)C(=O)[C@H](C)C[C@H](C)/C=C/C=C/C=C1C | 30.7%
51 | CC(=O)OCCC(C)CCC=C(C)C (stereo unspecified) | 98.8%
52 | CCOC(=O)c1cc(/C=C/c2cccc(Cl)c2)on1 | 88.8%
53 | COC(=O)C(C)Oc1ccc(OC#N)cc1 (stereo unspecified) | 95.3%
54 | Cc1cc(N)ccc1-c1ccc(N)cc1C | 47.6%
55 | CCC1NC(=O)C(NC(=O)c2ncccc2O)C(C)OC(=O)C(c2ccccc2)NC(=O)C2CC(=O)CCN2C(=O)C(Cc2ccc(N(C)C)cc2)N(C)C(=O)C2CCCN2C1=O (stereo unspecified) (tested in a mixture with another compound) ({Picolinoyl(3-OH)}-T[Abu]P[ξNMePhe(4-NMe2)][ξPip(4-oxo)][Phg]; ester 1-C; configuration not given here) | 53.8%
56 | COc1ccc2c(NCCCCCCCCNc3c4ccccc4nc4cc(OC)ccc34)c3ccccc3nc2c1 | -100% (active)
57 | CC1(O)OC(COc2ccc(Cl)cc2)COC1O (stereo unspecified) | 105%

Row | Compound | growth
58 | CCN(CC)C(=O)/C=C(/C)c1ccccc1 | 80.2%
59 | N=c1c(C(=O)OCc2ccccc2)ncc(CCl)n1O | 97.3%
60 | COC(=O)c1[nH]c(=O)c(C#N)c(C(=O)OC)c1C(=O)c1ccccc1 | 101%
61 | CCCNC(=O)c1ccc(S(N)(=O)=O)cc1 | 88.9%
62 | O=C(c1ccc(O)cc1)c1ccc(O)cc1 | 98%
63 | NC(=O)N/N=C\c1ccco1 | 102%
64 | O=S(=O)(O)CC(O)CN1CCN(CCO)CC1 (stereo unspecified) | 86.2%
65 | Cc1ccc(C)n1-c1ccsc1C(=O)NNC(=O)C(Cl)Cl | 90.5%
66 | O=c1cc(-c2ccccc2)oc2c1ccc1ccccc12 | 50.5%
67 | Oc1ccc(N=Nc2ccc(Br)cc2)c(O)c1 | 64.3%
68 | O=c1c2ccccc2c(Br)c(Br)c2ccccc12 | 83.7%
69 | C/C(=C\c1cc(Cl)ccc1OCC(=O)O)[N+](=O)[O-] | 101%
70 | COC(=O)/C=C\C(=O)OC | 95.4%
71 | O=C(O)c1cc([N+](=O)[O-])ccc1Cl | 82.1%
72 | N#Cc1c(N)sc(=S)c2c1CCCC2 | 103%
73 | CCOC(=O)c1[nH]c(C)c(C(=O)O)c1C | 104%
74 | C#C[C@H]1CCCCCC1O (stereo partly specified) | 87%
75 | Nc1nc(N)c2cc(S(=O)(=O)c3cccc(C(F)(F)F)c3)ccc2n1 | 55.7%
76 | CCN(CC)CCCC(C)Nc1ccnc(/C=C/c2ccc(Cl)cc2)c1 (stereo unspecified) | -19.8% (active)
